Out of some 52,000 compounds screened, about 4,300 (8.3%) were called active. The sample holds actives, similar compounds and a random draw of the others, so the mix is not that of the screen. Rule as the data show it: active = survival mostly below about 52% (no sharp cut-off); inactive = mostly above about 56%.
Each compound was assayed on DeltatarO mutant (assay: growth inhibition of S. aureus wild type versus tarO mutant, primary screen, teichoic acid synthesis inhibitors, RN4220, OD600 (AID 463173)). Settings: OD600, 18 h, hits give low values, screened at 18.75 µg/mL (by protocol).

Row | SMILES | survival
1 | CCNC(=S)N1CCC(C(=O)c2ccc3c(c2)OCCO3)CC1 | 58% (active)
2 | CC(C)CCNC(=O)[C@@H](c1ccccc1)N1Cc2ccccc2C1=O | 12% (active)
3 | CSc1cccc(NS(=O)(=O)c2cn(C)c(C)n2)c1 | 75% (inactive)
4 | CCOc1ccc(CNC(=O)c2cnc3sc(N4CCOCC4)nn3c2=O)cc1 | 81% (inactive)
5 | CCOc1cc(S(=O)(=O)N(C)C2CCCCC2)c(OCC)cc1-n1cnnn1 | 99% (inactive)
6 | Cc1ccc(-c2nnn(CC(=O)N(Cc3ccccc3)C(C(=O)NC3CCCC3)c3ccco3)n2)cc1 (stereo unspecified) | 64% (inactive)
7 | O=C(NCCS(=O)(=O)N1CCN(c2ccc(F)cc2)CC1)C(c1ccccc1)c1ccccc1 | 113% (inactive)
8 | CCn1nc(-c2ccccc2)c(-c2ccccc2)c(C(=O)Nc2ccc(S(N)(=O)=O)cc2)c1=O | 66% (inactive)
9 | CCCc1cc(N2CCN(c3cccc(C)c3C)CC2)n2cnnc2n1 | 52% (inactive)
10 | Cc1cccc(C)c1OCc1nc2c3cnn(-c4ccccc4F)c3ncn2n1 | 109% (inactive)
11 | CCCCOc1ccccc1C(=O)N(Cc1cccc(F)c1)C1CCS(=O)(=O)C1 (stereo unspecified) | 75% (inactive)
12 | Cn1nc(-c2ccccc2F)c2cc(C(=O)NCc3ccc(Cl)cc3)sc21 | 87% (inactive)
13 | O=C(O)c1cc(-c2ccccc2)on1 | 100% (inactive)
14 | O=C(NCCCN1CCN(c2ccc(F)cc2)CC1)c1sc2ncccc2c1-n1cccc1 | 37% (active)
15 | COc1ccc(NC(=O)c2nnn(Cc3nc(-c4cc(OC)c(OC)c(OC)c4)oc3C)c2C)cc1 | 61% (inactive)
16 | Cc1ccc(CN(C(=O)COc2ccccc2[N+](=O)[O-])c2ccccn2)o1 | 69% (inactive)
17 | COCCNC(=O)C(=O)NCC(c1cccnc1)N1CCN(c2ccccc2OC)CC1 (stereo unspecified) | 64% (inactive)
18 | CC(C)Cn1c(N2CCN(C(=O)c3sc4ccccc4c3Cl)CC2)nc2ccccc21 | 89% (inactive)
19 | O=C(CSc1nccn1Cc1ccc(Cl)cc1)Nc1ccc2c(c1)OCCO2 | 94% (inactive)
20 | COc1ccc(N2CCN(S(=O)(=O)c3ccc(-c4ccno4)cc3OC)CC2)cc1 | 6% (active)
21 | COc1ccc(-c2nc3ccc(NS(C)(=O)=O)cc3o2)cc1 | 77% (inactive)

Row | SMILES | survival
22 | Cc1cc(C)cc(OCC(=O)N(Cc2ccco2)Cc2ccccc2Cl)c1 | 73% (inactive)
23 | O=C(CCn1c(=O)oc2ccccc21)n1c(=O)oc2ccccc21 | 108% (inactive)
24 | Cn1c(SCC(N)=O)nc2c([nH]c3ccccc32)c1=O | 88% (inactive)
25 | COc1cc(-c2nc3nc[nH]n3c2Nc2ccc(C(C)C)cc2)ccc1O | 70% (inactive)
26 | CCOC(=O)c1cc2c(=O)n3ccccc3nc2n(CC2CCCO2)c1=NC(=O)c1ccc(C(C)(C)C)cc1 (stereo unspecified) | 59% (inactive)
27 | Cc1ccc(S(=O)(=O)NC2CCCCC2)c2nsnc12 | 78% (inactive)
28 | COc1cccc(CNC(=O)c2oc3c(c2C)-c2nn(Cc4cccc(Cl)c4)cc2CC3)c1 | 76% (inactive)
29 | Oc1ccc(-c2cccc(-c3ccc(O)cc3)c2)cc1 | 27% (active)
30 | O=C(c1ccccc1F)N1CCC(c2nc3c(nnn3Cc3cccc(F)c3)c(=O)[nH]2)CC1 | 47% (inactive)
31 | O=C(Nc1cccc(Cl)c1Cl)c1cc(S(=O)(=O)N2CCCCC2)ccc1F | 72% (inactive)
32 | O=C(Nc1ccc(F)cc1)c1ncn(-c2ccccc2)n1 | 86% (inactive)
33 | CCOc1ccc2nc(NC(=O)c3nc(SC(C)C)ncc3Cl)sc2c1 | 41% (active)
34 | Cc1nc(S(=O)(=O)N2CCN(c3ccccc3F)CC2)cn1C | 117% (inactive)
35 | Clc1ccc(CNc2ncnc3onc(-c4ccc(Cl)cc4)c23)cc1 | 133% (inactive)
36 | COc1cc(-c2cc3n(C)c(C)c(CCC(=O)NCc4ccccc4)c(=O)n3n2)cc(OC)c1OC | 92% (inactive)
37 | CCOc1ccc(NC(=O)c2c(NC(=O)Cc3ccccc3)sc3c2CCCC3)cc1 | 45% (active)
38 | CCOc1ccc(Nc2nc3cc(Cl)c(Cl)cc3nc2-n2nc(C)cc2C)cc1 | 87% (inactive)
39 | CCOc1ccc(N(C(=O)Cn2nnc3ccccc32)C(C(=O)NCc2ccccc2)c2ccc(OC)cc2)cc1 (stereo unspecified) | 52% (inactive)
40 | Cn1cnc(S(=O)(=O)N2CCCC(C(=O)NCc3ccc(F)cc3)C2)c1 (stereo unspecified) | 55% (inactive)
41 | Cc1cc(C(=O)OC(C)C)ccc1-c1ccc(C=C(C#N)C#N)o1 | 104% (inactive)
42 | CCSC(=C(C#N)C#N)c1cc2c([nH]1)CCCC2 | 45% (active)

Row | SMILES | survival
43 | CCOCCOC(=O)c1ccc(NC(=O)/C=C/c2ccc(OC)c(OC)c2)cc1 | 137% (inactive)
44 | COc1ccc(OC)c(S(=O)(=O)N2CCC(c3ccncc3)CC2)c1 | 122% (inactive)
45 | CCC(Sc1nncn2c1cc1oc(C)cc12)C(=O)Nc1ccc(F)cc1 (stereo unspecified) | 54% (inactive)
46 | CCOc1ccc(NC(=O)c2oc3ccccc3c2NC(=O)C(C)(C)C)cc1 | 38% (active)
47 | CN(C)c1ccc(NC(=O)CSC2=Nc3ccccc3C3=NC(CCC(=O)NCc4cccs4)C(=O)N23)cc1 (stereo unspecified) | 75% (inactive)
48 | O=C(O)CSc1nc2c(c(C(F)(F)F)n1)CCc1ccccc1-2 | 96% (inactive)
49 | COc1ccc(-c2cc(C(=O)NCCc3ccc(OC)c(OC)c3)c3ccccc3n2)cc1 | 48% (active)
50 | Cc1cccc(NC(=O)c2ccc(-c3ccccc3)s2)c1 | 82% (inactive)
51 | O=S1(=O)c2cccc3cccc(c23)N1Cc1ccccc1F | 81% (inactive)
52 | CCOc1ccc(N(Cc2ccccc2)C(=O)c2nc(SCC)ncc2Cl)cc1 | 106% (inactive)
53 | CCOC(=O)c1oc2c(c1C)/C(=N/OC(=O)c1ccccc1Cl)CCC2 | 69% (inactive)
54 | COc1ccc(CN2CCc3c(c(=O)n4ncc(C(=O)N5CCN(c6ccccc6OC)CC5)c4n3C)C2)cc1 | 89% (inactive)
55 | COC(=O)c1ccc([C@@H]2Nc3c(cccc3C(F)(F)F)[C@@H]3C=CC[C@@H]32)cc1 | -3% (active)
56 | O=C(CN1CCCN(Cc2ccccc2Cl)S1(=O)=O)Nc1ccc2c(c1)OCCO2 | 67% (inactive)
57 | CCn1c(SCC(N)=O)nc2ccccc2c1=O | 102% (inactive)
58 | Cc1cc(Br)ccc1NC(=O)C(NS(=O)(=O)c1cccs1)c1ccccc1 (stereo unspecified) | 31% (active)
59 | CCOC(=O)C(C)Sc1nc(-c2ccccc2Cl)cc(-c2ccccc2)c1C#N (stereo unspecified) | 64% (inactive)
60 | Cc1ccc(Cn2ccn(CC(=O)Nc3c(C)cc(C)cc3C)c(=O)c2=O)cc1 | 47% (inactive)
61 | O=C(NCCc1ccc(Cl)cc1)C(=O)NCC(c1ccco1)S(=O)(=O)c1cccs1 (stereo unspecified) | 20% (active)

— PubChem BioAssay AID463173 (ICCB-Longwood Screening Facility, Harvard Medical School, 2010)
